Values joined by “and” are separate entries in the source; they are usually repeats but may differ in a detail not shown here. Identical values can stand only once. Records with an inconclusive call do not appear. Where a call stands in place of a potency, no number is given. More than one record can exist for a structure, and the calls need not agree. Active and inactive are the calls of the source. The call rests on the fitted dose curve; in most records, active means well fitted curve in the direction sought with a large enough effect; inconclusive means small, poorly fitted or top-dose-only effect, or another doubt; inactive means no such curve, though single readings can be large; an effect the other way counts as inactive or inconclusive.
What was measured:
[1] = Viability qHTS for spleen associated tyrosine kinase inhibitor (SYKi) naive MV4-11 cells (AID 1963823); further: nearly all actives have a fitted effect of over 40% in size
Outline: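 CellTiter-Glo luminescence, 10 min room-temperature incubation, gave viability. Cells: naive MV4-11 (500/well), treated 72 hr at 37 C, 5% CO2.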

[2] = Cellular viability qHTS for adrenocortical cancer (ACC) cell line SW-13 (AID 1963989); details: SW-13 ACC cells viability, CellTiter-Glo, 48 h; activity (max response): stronger effect = lower value; further: nearly all actives have a fitted effect of over 65% in size;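 on activity (max response): cells grown in serum-free medium with ITS supplement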
Outline: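 Viability was read as CellTiter-Glo luminescence after 48 h compound treatment (up to 46 uM final) of SW-13 cells grown serum-free; titration curves were fit with a four-parameter logistic model to give IC50 and efficacy.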

[3] = Cellular viability qHTS for adrenocortical cancer (ACC) cell line NCI-H295R (AID 1963990); further: nearly all actives have a fitted effect of over 60% in size
Outline: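 CellTiter-Glo ATP luminescence, read 48 h after compound addition, measured viability of NCI-H295R adrenocortical cells grown serum-free with ITS. Final concentrations spanned up to 46 uM. Data normalized to DMSO and doxorubicin, fitted for IC50 and maximal response.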
Potency means the concentration at half of the fitted maximal effect.

With `CCCC(CCC)(C(=O)OCC)C(=O)OCC` the Potency [1] was “inactive”, the activity (max response) [2] was 12.5% (inactive) and the Potency [3] was “inactive”.

For `CCCCc1nc2cc(/C=C/C(=O)NO)ccc2n1CCN(CC)CC`, the Potency [1] was 411 nM (active) and 525 nM (active), the Potency [2] was 2 µM (active) and the Potency [3] was 0.708 µM (active).

In the case of `Clc1cc2c(NC3CCCC3)nnc(-c3ccncc3)c2cc1Cl`, the Potency [1] is reported as “inactive and 18.6 µM (active)”, the activity (max response) [2] is reported as -2.48% (inactive) and the Potency [3] is reported as “inactive”.

With `CCOC(=O)c1cnc2c(cnn2CC)c1NN=C(C)C` the Potency [1] was “inactive”, the activity (max response) [2] was 7.42% (inactive) and the Potency [3] was “inactive”.

For `CN1CCN(c2ccc(-c3cccc(CN4CCOCC4)c3)cc2NC(=O)c2c[nH]c(=O)cc2C(F)(F)F)CC1`, the Potency [1] was “inactive”, the activity (max response) [2] was -3.17% (inactive) and the Potency [3] was “inactive”.

For `COC(=O)[C@@H]1[C@H]2C[C@H]3c4[nH]c5ccccc5c4CCN3C[C@@H]2CC[C@@H]1O`, the Potency [1] was “inactive”, the activity (max response) [2] was -16.5% (inactive) and the Potency [3] was “inactive”.

For `O=C(O)C1(C(=O)O)CCC1.[NH2-].[NH2-].[Pt+2]`, the Potency [1] was “inactive”, the activity (max response) [2] was 10.4% (inactive) and the Potency [3] was “inactive”.

For `COC1CCC(N2C(=O)CNc3ncc(-c4ccc(C(C)(C)O)nc4)nc32)CC1` (stereo not drawn), the Potency [1] was 5.25 µM (active), the Potency [2] was 15.8 µM (active) and the Potency [3] was 15.8 µM (active).

With `CCOc1ccccc1OCCN[C@H](C)Cc1ccc(OC)c(S(N)(=O)=O)c1` the Potency [1] was “inactive”, the activity (max response) [2] was 2.5% (inactive) and the Potency [3] was “inactive”.

For `Cc1cc(CCCOc2c(C)cc(-c3noc(C(F)(F)F)n3)cc2C)on1`, the Potency [1] was “inactive”, the activity (max response) [2] was -14.2% (inactive) and the Potency [3] was “inactive”.

In the case of `O=C(O)COc1nn(Cc2ccccc2)c2ccccc12`, the Potency [1] is reported as “inactive”, the activity (max response) [2] is reported as 10.3% (inactive) and the Potency [3] is reported as “inactive”.

In the case of `O=[N+]([O-])c1cccc(S(=O)(=O)NCCNS(=O)(=O)c2cccc([N+](=O)[O-])c2)c1`, the Potency [1] is reported as “inactive”, the activity (max response) [2] is reported as -5.4% (inactive) and the Potency [3] is reported as “inactive”.

With `CN1C(CSCC(F)(F)F)Nc2cc(Cl)c(S(N)(=O)=O)cc2S1(=O)=O` (stereo not drawn) the Potency [1] was “inactive”, the activity (max response) [2] was -6.86% (inactive) and the Potency [3] was “inactive”.

With `COc1cccc2c1c(O)c(C(=O)N(C)c1ccc(C(F)(F)F)cc1)c(=O)n2C` the Potency [1] was “inactive”, the activity (max response) [2] was -27.3% (inactive) and the Potency [3] was “inactive”.

For `Cc1cc(C)c(S(=O)(=O)N(CCc2cccc(Br)c2)Cc2ccc(-c3cccc(S(C)(=O)=O)c3)cc2)c(C)c1`, the Potency [1] was “inactive”, the activity (max response) [2] was -27.1% (inactive) and the Potency [3] was “inactive”.

For `C=C1CCC[C@]2(C)C=C3OC(=O)C(C)=C3C[C@@H]12`, the Potency [1] was “inactive”, the activity (max response) [2] was -6.22% (inactive) and the Potency [3] was “inactive”.

For `CCCCCCCC(=O)[O-].CCCCCCCC(=O)[O-].[Zn+2]`, the Potency [1] was “inactive”, the activity (max response) [2] was 2.96% (inactive) and the Potency [3] was “inactive”.

With `C[C@H]1[C@H](C)CC[C@]2(C(=O)O)CC[C@]3(C)C(=CC[C@@H]4[C@@]5(C)CC[C@H](O)C(C)(C)[C@@H]5CC[C@]43C)[C@H]12` the Potency [1] was 23.5 µM (active), the activity (max response) [2] was -4.55% (inactive) and the Potency [3] was “inactive”.

With `CONC(=O)Nc1ccc(-c2sc3c(c2CN(C)Cc2ccccc2)c(=O)n(-c2ccccc2)c(=O)n3Cc2c(F)cccc2F)cc1` the Potency [1] was 16.6 µM (active), the activity (max response) [2] was -8.17% (inactive) and the Potency [3] was “inactive”.

In the case of `Nc1ccc(F)cc1NC(=O)c1ccc(CNC(=O)/C=C/c2cccnc2)cc1`, the Potency [1] is reported as 1.66 µM (active), the Potency [2] is reported as 11.2 µM (active) and the Potency [3] is reported as 3.55 µM (active).

In the case of `O=C(CCOCCOCCOCCOCCC(=O)Nc1c(I)cc(I)c(C(=O)O)c1I)Nc1c(I)cc(I)c(C(=O)O)c1I`, the Potency [1] is reported as “inactive”, the activity (max response) [2] is reported as 6.37% (inactive) and the Potency [3] is reported as “inactive”.

For `CCOc1cc(OCC)c(C(=O)CCC(=O)O)cc1OCC`, the Potency [1] was “inactive”, the activity (max response) [2] was 6% (inactive) and the Potency [3] was “inactive”.

In the case of `CCCCC(CC)COC(=O)c1ccc(N(C)C)cc1` (stereo not drawn), the Potency [1] is reported as “inactive”, the activity (max response) [2] is reported as -4.79% (inactive) and the Potency [3] is reported as “inactive”.

In the case of `Cc1c(F)cccc1NC(=O)Nc1ccc(Cl)c(S(=O)(=O)[C@H]2CCCNC2)c1O`, the Potency [1] is reported as “inactive”, the activity (max response) [2] is reported as -7.46% (inactive) and the Potency [3] is reported as “inactive”.

With `O=C(CCCN1CC=C(n2c(=O)[nH]c3ccccc32)CC1)c1ccc(F)cc1` the Potency [1] was “inactive”, the activity (max response) [2] was -10.3% (inactive) and the Potency [3] was “inactive”.

With `O=C(O)Cc1ccc(OCCNC[C@H](O)c2ccccc2)cc1` the Potency [1] was “inactive”, the activity (max response) [2] was 0.46% (inactive) and the Potency [3] was “inactive”.

With `O=C(O)c1ccccc1NCCc1ccccc1` the Potency [1] was “inactive”, the activity (max response) [2] was 9.86% (inactive) and the Potency [3] was “inactive”.

With `CCN(CC)C(=O)Cc1csc(NS(=O)(=O)c2cccc(Cl)c2C)n1` the Potency [1] was “inactive”, the activity (max response) [2] was -19.2% (inactive) and the Potency [3] was “inactive”.

For `CCO[C@@H]1OC(=O)C[C@@H]1NC(=O)[C@@H]1CCCN2C(=O)CC[C@H](NC(=O)c3nccc4ccccc34)C(=O)N12`, the Potency [1] was “inactive”, the activity (max response) [2] was -8.71% (inactive) and the Potency [3] was “inactive”.

With `CC(C)CNc1ccnc(NCc2csc(-c3ccccc3)n2)n1` the Potency [1] was 1.66 µM (active), the Potency [2] was 11.2 µM (active) and the Potency [3] was 11.2 µM (active).

For `CCOC(=O)CCNc1cc(N2CCc3ccccc3CC2)nc(-c2ccccn2)n1`, the Potency [1] was 4.68 µM (active), the Potency [2] was 1.26 µM (active) and the Potency [3] was 8.91 µM (active).
